Whole data set: some 25,000 sequences, median “ln(normalized median fluorescence intensity)” near 6.7, cut for the highest 2% near 10. The sample as a whole holds a higher share of the highest values than the screen did.

In this experiment the test system is PfHDP1 homeodomain (GST-tagged). Put plainly: gcPBM binding intensity (ln(normalized median fluorescence intensity)); higher = stronger DNA binding. Summed up:
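An Agilent 4 × 180k array carrying primer-extended double-stranded 36-bp intergenic genomic probes and negative controls received GST-tagged P. falciparum DNA-binding domains expressed in E. coli, about 25 μg on average, for 1 h. The binding buffer contained 1× PBS, 1% milk, 0.2 mg/ml BSA, 0.5% salmon testes DNA and 0.03% Triton X-100. Binding intensity is the top Masliner-normalised natural-log median intensity across replicate spots of either probe orientation, read after Alexa488 anti-GST antibody staining and a 488 nm scan.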
Consider “AAAAAATTAGATTATGCACACACACTAATAAATAAT [CACACA_site8604]”, for which the “gcPBM binding intensity (ln)” value was 9.67.
The same measure for “TCCTTATATTTGCACACACACACAAGAAAATGAAAA [CACACA_site6613]”: 11; for “AAAAAAAAAAGAAACACACACATATATATATATAAT [CACACA_site5052]”: 6.7; for “GATAGACACGTGCACACATGCAATACTTTATTCAGT [TGCATGCA_site778]”: 10.
Next, “TAATAAATAAAAACATGTACATATATACATATATGT [XGTACX_site485]”: 6.35; “TTATTTACATCAAGTACATGCAGTAAAAAAAAAAAA [TGCATGCA_site351]”: 6.41.
Regarding “AACGGGGGTAGTTTTATGCACACGTTTATTAATGCT [CACACA_site3173]”, the “gcPBM binding intensity (ln)” value was determined as 9.56.
Turning to “TATCTCTCTTTCTGCTGTACATAAAAATTATATAAT [XGTACX_site5961]”, the “gcPBM binding intensity (ln)” value stood at 7.19.
For the sequence “CAGTTTACTAATATTGCACACGAATATGAAAAAGAG [CACACA_site8941]”, the “gcPBM binding intensity (ln)” value came out at 9.89.
The same measure for “GTAAAATTTCGGATTTGTACACATGGCTATGAAAAA [XGTACX_site939]”: 6.57; for “TTTTTTTTTTATGAAAGTACATATGAAAAATACGAA [XGTACX_site3451]”: 6.53; for “TACAAATATATAAAATGTACATATATATACATATTA [XGTACX_site3029]”: 6.13.
The same measure for “TTTTTTTTTTTTTGCACACACATATATAAATATATA [CACACA_site3949]”: 9.41; for “CACTGTAAATAGAAAGTGCAAAAATTGTAAATAAAA [GTGCAC_site9980]”: 9.
The same measure for “TTTTGAAAAAATTTTTATAAAAGAATAAAATTATTA [XGTACX_negctrl_site570]”: 6.06; for “ATATTTTATTTAATTACACACAATATTGCAATTTGT [CACACA_site669]”: 8.74.
TATATATATTTTTGTGTGCACTATAATATGAAAATA: the “gcPBM binding intensity (ln)” value stood at 10.3.
Turning to “TATTAAACTGGACACACACACACACCCATATATAAA [CACACA_site4579]”, the “gcPBM binding intensity (ln)” value worked out at 6.93.
The same measure for “ATTATATATATATATACACACACACCCTAAAAATAT [CACACA_site8463]”: 7.22; for “TTTGTTCATATTATTGTGCACTTAAACGTAACAAAA [GTGCAC_site9505]”: 10.1.
Next, “GTACACTAATTATGTGCACACAAATTAAAGGTCTAC [CACACA_site146]”: 11; “ATTTGATAGACACATGCACACATGCAATACTTTATT [CACACA_site5633]”: 9.05; “ATTGAATATGTAAATGCACACCAAAAAAAAAAAAAA [CACACA_site9189]”: 9.61.
On to “TTATCTCTACAAAGTGCACACACGTAAAAACATATA [CACACA_site3957]”, for which the “gcPBM binding intensity (ln)” value is 8.98.
The same measure for “TTCCAAAAAATTATTACACACATATGGGCACATATA [CACACA_site679]”: 6.54; for AATAAATACTAAATGGTGCAAAATTTTTTAACACTG: 10.
In the case of “CACACGCACGAACACACACACACACGCGCACATATA [CACACA_site6304]”, the “gcPBM binding intensity (ln)” value was 8.54.
Next, “ACGTTAGGCTTATTTGCACACTTGTATTATAATTTT [CACACA_site1317]”: 10.3.
Take “TATATCTTATTTAACACACACAAAGAAAATAGAAAA [CACACA_site3732]”: the “gcPBM binding intensity (ln)” value was 6.81.
Regarding “ATATGTAAAATGAAGATACATACATACATACATACA [CACACA_negctrl_site715]”, the “gcPBM binding intensity (ln)” value worked out at 7.53.
Next, “ACACATAAATGAATAAATAAATAAATATAAATATAA [CACACA_negctrl_site1784]”: 6.21; AATAAATTAAAACAGGTGCACTATATTACACACGCT: 9.7; “AGGTGCAAAAATAAAACATGCAAAAATAAAAATGAA [TGCATGCA_site502]”: 10.7.
“TATAAAAATGTGCACACACACACATATTTATATTTA [CACACA_site6826]”: the “gcPBM binding intensity (ln)” value was determined as 10.1.
The same measure for “ATAAAGCCATACAATACACACATTTTACATGGGGGT [CACACA_site9072]”: 7.27.
Next, “CCACGTATACGATGCACACGTATGCTTTATATATAG [CACACA_site4108]”: 8.58; “TATTCATGCATATACACACACATATATTTATATTTT [CACACA_site7786]”: 7.08; “AAAAATAAAAAAATAAAAAATAAAAAAATAAAAAAT [CACACA_negctrl_site1425]”: 6.64.
Next, “GTTTTTAGTATTTTTTGTACTTAATACATAGCCTTA [XGTACX_site7318]”: 6.22; “GCTTTTGTCATGTGCACACACGTATATATTATATAT [CACACA_site6146]”: 11.5.
Take “ATAAAATAATCTTATGCACACCAAAAATTTATATAA [CACACA_site8332]”: the “gcPBM binding intensity (ln)” value is 10.4.
As to “CCTTTCCTTTTATAAGTGCATATAACAAATGTATAC [GTGCAC_site9872]”, the “gcPBM binding intensity (ln)” value was 8.03.
On to “AATAATTTTTTAAACACACACACATATATATATATA [CACACA_site95]”, for which the “gcPBM binding intensity (ln)” value was found to be 9.08.
In the case of “TATTTCATTAATGTCACTTTGAAAGAAATGAAAAAA [CACACA_negctrl_site1803]”, the “gcPBM binding intensity (ln)” value came out at 6.44.
Next, “GGCTTTTTTTAATATGCACACATATATTTTATATAT [CACACA_site8647]”: 10.2; “TAATGTACATAAACCGCACACATATAAAAAAATAAA [CACACA_site2851]”: 6.79; CAATTTATTATATATGTGCACATATAATTTTACAAA: 10.4.
Take GTTTATTTATTTTATGTGCACATATAACAAAAAAAA: the “gcPBM binding intensity (ln)” value was 10.7.
For the sequence “TTCCAAAAAATTATTACACACATATGAGCACATATA [CACACA_site4543]”, the “gcPBM binding intensity (ln)” value was found to be 9.16.
Next, “TTATATATTTATAAATGTACGTATAAGAATTTAATT [XGTACX_site8541]”: 6.68.
Turning to “AAAAAAAATGGATGATCACACACTTCATAAAAATTG [CACACA_site2213]”, the “gcPBM binding intensity (ln)” value was determined as 6.14.
The same measure for “CATATATGTTATATTTAACACACATATAAGGTACAT [CACACA_site8105]”: 6.51.
As for “TTATAATAGTTAATATGTACATATTTAATAAATAAT [XGTACX_site3183]”, the “gcPBM binding intensity (ln)” value was 6.23.
Next, “TTTTTTTTTTTTTTTGTGCACAATATAATTTTTAAT [GTGCAC_site9747]”: 10.8; “TATTCTAGTCTGCTTACACACATATTTATATTTATA [CACACA_site7432]”: 7.53; TATTTTTATTATATGGTGCATATATACATACATATA: 9.96.
Next, “CCACTAATTATGTGCACACAAATTAAAGGTCTACAA [CACACA_site4259]”: 11.4.
In the case of “TATGTATATATTTGTGCACACCAAAGTTTGATTTTA [CACACA_site1861]”, the “gcPBM binding intensity (ln)” value came to 11.4.
As to “AAAAAAAAAATTAATTGTACTAAAAAAATATTATAT [XGTACX_site8903]”, the “gcPBM binding intensity (ln)” value worked out at 6.41.
Next, “AAATATTTATAAATTGCACACAAATAATAACATTAT [CACACA_site8737]”: 10.2.
Regarding ACCCATTTTAATTTAGTGCACATTTTACCTTTATAC, the “gcPBM binding intensity (ln)” value is 10.1.
Consider “ATTAAATGCAGTTCGGTGCATTAAGGTTATGATGAA [GTGCAC_site9883]”, for which the “gcPBM binding intensity (ln)” value is 10.7.
Next, “TATATATATATGTGCACACATATATAATATGTATAA [CACACA_site715]”: 10.1; “TGGGAAAAAATATATGCACACCCCCCAAAAAAAAAA [CACACA_site8696]”: 10.6; “TTAATATGTTTAACCATTTTACATAAATTGATTTGT [CACACA_negctrl_site1100]”: 6.3.

The values are drawn from the supplement of paper PMC11417369.
